Assay results as given in PubChem BioAssay (Tox21).
Inconclusive results are not listed. Calls of active or inactive are those of the source. Unless noted, calls follow the shape of the dose curve; as a rule, active = well fitted curve in the direction sought with a large enough effect in the repeat runs; inconclusive = weak or mixed curves; inactive = no such curve, though single readings can be large; an effect the other way counts as inactive or inconclusive.

Experiments:
[1] = qHTS assay to identify small molecule agonists of the vitamin D receptor (VDR) signaling pathway - cell viability counter screen (AID 743224); also: series mostly up to about 63 µM; % is scaled to controls: 0 for no effect and ±100 for the full control effect; nearly all actives have a fitted effect of over 50% in size
Procedure, shortened: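 Cells: VDR-bla, 2,000/well, settled 4 h. Treatment: compounds in DMSO, 16 h, 37C/5% CO2. Readout: CellTiter-Glo luminescence after 30 min RT.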

[2] = qHTS assay to identify small molecule antagonists of the vitamin D receptor (VDR) signaling pathway - cell viability counter screen (AID 743225); also: % is scaled to controls: 0 for no effect and ±100 for the full control effect; nearly all actives have a fitted effect of over 50% in size
Procedure, shortened: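 HEK293T VDR-bla; cpd + 1a,25-(OH)2D3 3 nM final, 16 h 37C/5% CO2; B/G FRET substrate 2 h RT; then CellTiter-Glo 30 min RT, luminescence.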

[3] = qHTS assay to identify small molecule agonists of the NFkB signaling pathway - cell viability counter screen (AID 1159515; calls by dose curve; also: series mostly up to about 61 µM; % is scaled to controls: 0 for no effect and ±100 for the full control effect; nearly all actives have a fitted effect of over 55% in size)
Procedure, shortened: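 Cells are seeded (2,000 NFkB-bla ME-180 per well), rested overnight, and dosed with DMSO-dissolved compounds for 5 hr at 37 C. Viability is then read by CellTiter-Glo luminescence after 30 min at room temperature.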

[4] = qHTS assay to identify small molecule agonists of the endoplasmic reticulum stress response signaling pathway (AID 1159516; active = well fitted activation curve with a large enough effect in the signal ratio in the repeat runs, not every such curve was filed as active; the % refers to the signal ratio; also: % is scaled to controls: 0 for no effect and ±100 for the full control effect)
Procedure, shortened: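 Cells are seeded at 1,500 per well and incubated overnight. Compounds in DMSO are added for 5 hr at 37 C, then beta-lactamase FRET substrate for 2 hr at room temperature, and fluorescence at 460 and 530 nm is measured.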

[5] = qHTS assay to identify small molecule agonists of the endoplasmic reticulum stress response signaling pathway - cell viability counter screen (AID 1159517; calls by dose curve;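 also: HeLa cells carrying an ER stress response element beta-lactamase reporter; series mostly up to about 61 µM; % is scaled to controls: 0 for no effect and ±100 for the full control effect; nearly all actives have a fitted effect of over 50% in size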)
Procedure, shortened: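 Cytotoxicity of test compounds toward ESRE-bla HeLa cells was assessed after 5 hr exposure. The luminescent CellTiter-Glo signal was measured 30 min after reagent addition.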

[6] = qHTS assay to identify small molecule antagonists of the retinoid-related orphan receptor gamma (ROR-gamma) signaling pathway - cell viability counter screen (AID 1159520); also: % is scaled to controls: 0 for no effect and ±100 for the full control effect; nearly all actives have a fitted effect of over 50% in size
Procedure, shortened: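 Tet-on ROR gamma CHO cells (1,000/well) were plated 4 hr, given compounds in DMSO for 2 hr at 37 C, then induced with 1 uM final doxycycline for 16 hr. Viability was read as ATP by CellTiter-Glo luminescence after 30 min.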

[7] = molecular target: Nuclear receptor ROR-gamma (Homo sapiens) (UniProt P51449); assay: qHTS assay to identify small molecule antagonists of the retinoid-related orphan receptor gamma (ROR-gamma) signaling pathway (AID 1159521)
Procedure, shortened: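 Cells were plated, rested 4 h at 37 C, exposed to compounds for 2 h, then given 1 uM final doxycycline hyclate to induce RORγ expression. After 16 h, ONE-Glo luminescence from the ROR response element reporter was measured.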

[8] = qHTS assay to identify small molecule agonists of the AP-1 signaling pathway - cell viability counter screen (AID 1159525; calls by dose curve; also: nearly all actives have a fitted effect of over 55% in size)
Procedure, shortened: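 Each titration point was normalised to DMSO and tetra n-octyl ammonium bromide controls. The read was Cell Titer Glo luminescence after 30 min at RT, following 5 h compound exposure of ME-180 AP-1-bla cells at 37 °C.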

[9] = qHTS assay to identify small molecule agonists of the AP-1 signaling pathway (AID 1159526; calls by dose curve; also: % is scaled to controls: 0 for no effect and ±100 for the full control effect)
[10] = molecular target: Retinoic acid receptor RXR-alpha (Homo sapiens) (UniProt P19793); assay: qHTS assay to identify small molecule agonists of the RXR signaling pathway (AID 1159527; calls by dose curve; also: % is scaled to controls: 0 for no effect and ±100 for the full control effect; nearly all actives have a fitted effect of over 35% in size)
Sequence of Retinoic acid receptor RXR-alpha (Homo sapiens) (P19793 whole entry, looked up): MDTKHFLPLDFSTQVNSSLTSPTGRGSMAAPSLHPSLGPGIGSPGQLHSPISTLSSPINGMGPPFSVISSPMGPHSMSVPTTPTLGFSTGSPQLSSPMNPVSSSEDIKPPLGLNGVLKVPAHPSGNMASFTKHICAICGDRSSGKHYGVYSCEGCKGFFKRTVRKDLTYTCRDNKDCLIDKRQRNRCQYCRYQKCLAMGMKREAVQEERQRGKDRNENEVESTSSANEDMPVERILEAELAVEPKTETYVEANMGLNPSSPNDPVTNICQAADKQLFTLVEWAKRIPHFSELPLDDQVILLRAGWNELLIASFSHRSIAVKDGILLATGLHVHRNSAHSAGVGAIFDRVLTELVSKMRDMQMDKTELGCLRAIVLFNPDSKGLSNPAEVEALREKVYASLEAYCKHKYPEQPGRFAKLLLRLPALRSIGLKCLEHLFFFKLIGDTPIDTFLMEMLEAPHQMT
Procedure, shortened: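 Cells plated at 2,000/well, rested 5 hr at 37 C, pin-dosed with DMSO compound solutions, incubated 16 hr, then loaded with B/G FRET substrate for 2 hr at RT before dual-emission fluorescence reading.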

[11] = qHTS assay to identify small molecule agonists of the RXR signaling pathway - cell viability counter screen (AID 1159529)
Procedure, shortened: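 Steps: seed RXR-alpha-UAS-bla HEK 293T cells in assay medium containing 2% charcoal-stripped FBS; incubate 5 hr; add compounds in DMSO; incubate 16 hr at 37 C; after the bla read, add CellTiter-Glo and read luminescence at 30 min.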

[12] = qHTS assay to identify small molecule antagonists of the retinoid acid receptor (RAR) signaling pathway - cell viability counter screen (AID 1159551); also: % is scaled to controls: 0 for no effect and ±100 for the full control effect; nearly all actives have a fitted effect of over 35% in size
Procedure, shortened: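 Cells (C3RL4) are plated, incubated overnight, dosed with compound in DMSO, then given retinol at 1 uM final. After 6 h at 37 C, CellTiter-Glo is added and luminescence read following 30 min at room temperature.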

[13] = qHTS assay to identify small molecule antagonists of the retinoic acid receptor (RAR) signaling pathway (AID 1159552)
Procedure, shortened: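 Retinol at 1 uM final stimulated RARE-luciferase expression in C3RL4 cells exposed to test compounds for 6 hr at 37 C. Reduced luminescence, read 30 min after detection reagent, indicated pathway antagonism.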

[14] = qHTS assay to identify small molecule agonists of the retinoic acid receptor (RAR) signaling pathway (AID 1159553); also: % is scaled to controls: 0 for no effect and ±100 for the full control effect
Procedure, shortened: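 Seed C3RL4 reporter cells at 1,000 per well and incubate overnight at 37 C. Add compounds in DMSO, incubate 6 hr. Add luciferase reagent, wait 30 min at room temperature, read luminescence.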

O=C(O)CNC(=O)c1ccccc1
inactive: outcome [1] | outcome [2] | outcome [3] | outcome [4] | outcome [5] | outcome [6] | Potency [7] | outcome [8] | outcome [9] | Potency [10] | Potency [11] | outcome [12]

CC(=O)NC(=O)c1ccccc1O
inactive: outcome [1] | outcome [2] | outcome [3] | outcome [4] | outcome [5] | outcome [6] | Potency [7] | outcome [8] | outcome [9] | Potency [10] | Potency [11] | outcome [12]

O=S(=O)(O)c1cccc2ccccc12
inactive: outcome [1] | outcome [2] | outcome [3] | outcome [4] | outcome [5] | outcome [6] | Potency [7] | outcome [8] | outcome [9] | Potency [10] | Potency [11] | outcome [12]

C=CN1CCCCCC1=O
inactive: outcome [1] | outcome [2] | outcome [3] | outcome [4] | outcome [5] | outcome [6] | Potency [7] | outcome [8] | outcome [9] | Potency [10] | Potency [11] | outcome [12]

CC(N)C12CC3CC(CC(C3)C1)C2 (stereo unspecified)
inactive: outcome [1] | outcome [2] | outcome [3] | outcome [4] | outcome [5] | outcome [6] | Potency [7] | outcome [8] | outcome [9] | Potency [11] | outcome [12] | Potency [13] | Potency [14]

O=C(O)CCSCCC(=O)O
inactive: outcome [1] | outcome [2] | outcome [3] | outcome [4] | outcome [5] | outcome [6] | Potency [7] | outcome [8] | outcome [9] | Potency [10] | Potency [11] | outcome [12]

CC(COc1ccccc1)NN (stereo unspecified)
inactive: outcome [1] | outcome [2] | outcome [3] | outcome [4] | outcome [5] | outcome [6] | Potency [7] | outcome [8] | outcome [9] | Potency [10] | Potency [11] | outcome [12]

C[C@@H]1C[C@H]2[C@@H]3C[C@H](F)C4=CC(=O)C(Cl)=C[C@]4(C)[C@@]3(F)[C@@H](O)C[C@]2(C)[C@@]1(O)C(=O)CO
inactive: outcome [1] | outcome [2] | outcome [3] | outcome [4] | outcome [5] | outcome [6] | Potency [7] | outcome [8] | outcome [9] | Potency [10] | Potency [11] | outcome [12]

CC(=O)O[C@@]12CO[C@@H]1C[C@H](O)[C@@]1(C)C(=O)[C@H](O)C3=C(C)[C@@H](OC(=O)[C@H](O)[C@@H](NC(=O)OC(C)(C)C)c4ccccc4)C[C@@](O)([C@@H](OC(=O)c4ccccc4)[C@H]21)C3(C)C
inactive: outcome [1] | outcome [2] | outcome [3] | outcome [4] | outcome [5] | outcome [6] | Potency [7] | outcome [8] | outcome [9] | Potency [10] | Potency [11] | outcome [12]

C=CCCC(=O)O
inactive: outcome [1] | outcome [2] | outcome [3] | outcome [4] | outcome [5] | outcome [6] | Potency [7] | outcome [8] | outcome [9] | Potency [10] | Potency [11] | outcome [12]

CC(CO)(CO)[N+](=O)[O-]
inactive: outcome [1] | outcome [2] | outcome [3] | outcome [4] | outcome [5] | outcome [6] | Potency [7] | outcome [8] | outcome [9] | Potency [10] | Potency [11] | outcome [12]

CC(C)[C@H]1CC[C@@H](C)CC1=O
inactive: outcome [1] | outcome [2] | outcome [3] | outcome [4] | outcome [5] | outcome [6] | Potency [7] | outcome [8] | outcome [9] | Potency [10] | Potency [11] | outcome [12]

CNC(=O)Nc1ccc(Cl)c(Cl)c1
inactive: outcome [1] | outcome [2] | outcome [3] | outcome [4] | outcome [5] | outcome [6] | Potency [7] | outcome [8] | outcome [9] | Potency [10] | Potency [11] | outcome [12]

CO[Si](C)(OC)c1ccccc1
inactive: outcome [1] | outcome [2] | outcome [3] | outcome [4] | outcome [5] | outcome [6] | Potency [7] | outcome [8] | outcome [9] | Potency [10] | Potency [11] | outcome [12]

CC(C)C[C@@H](N)C(=O)O
inactive: outcome [1] | outcome [2] | outcome [3] | outcome [4] | outcome [5] | activity, negative = cytotoxicity [6] 3.47% [at 19 µM] | activity change, negative = inhibition [7] 6.26% [at 19 µM] | viability change, negative = cytotoxic [8] -0.425% [at 15.8 µM] | activation [9] -5.77% [at 15.8 µM] | activation [10] 4.08% [at 15.8 µM] | activity change, negative = cytotoxicity [11] 4.29% [at 15.8 µM] | activity change, negative = cytotoxicity [12] 3.59% [at 19 µM]

CCC(C)(CCCC(C)C)OC(C)=O (stereo unspecified)
inactive: outcome [1] | outcome [2] | outcome [3] | outcome [4] | outcome [5] | outcome [6] | Potency [7] | outcome [8] | outcome [9] | Potency [10] | Potency [11] | outcome [12]

CC(=O)OCC(=O)[C@@]1(O)[C@H](C)C[C@H]2[C@@H]3CCC4=CC(=O)C=C[C@]4(C)[C@@]3(F)[C@@H](O)C[C@@]21C
inactive: outcome [1] | outcome [2] | outcome [3] | outcome [4] | outcome [5] | outcome [6] | Potency [7] | outcome [8] | outcome [9] | Potency [10] | Potency [11] | outcome [12]

CCOC(=O)C(=O)CCCCCCl
inactive: outcome [1] | outcome [2] | outcome [3] | outcome [4] | outcome [5] | outcome [6] | Potency [7] | outcome [8] | outcome [9] | Potency [10] | Potency [11] | outcome [12]

CNCCO
inactive: outcome [1] | outcome [2] | outcome [3] | outcome [4] | outcome [5] | outcome [6] | Potency [7] | outcome [8] | outcome [9] | Potency [10] | Potency [11] | outcome [12]

Cc1ccc(-c2ncc(Cl)cc2-c2ccc(S(C)(=O)=O)cc2)cn1
inactive: outcome [1] | outcome [2] | outcome [3] | outcome [4] | outcome [5] | outcome [6] | Potency [7] | outcome [8] | outcome [9] | Potency [10] | Potency [11] | outcome [12]
